Screening results deposited in PubChem by several laboratories.
Beta apoptosis = inhibitors of cytokine-induced beta cell apoptosis, primary screen, luminescence | INS-1E cytokine-induced death, ATP luminescence, 48 h; percent of positive-control rescue, neutral wells zero | protection from apoptosis, % (test concentration not listed) | 300,000 compounds, 0.8% hits | AID 435005, 2010;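 active = Every replicate reaches about 75%, or at least half do and their mean reaches it too, limit read from the data; inconclusive = At least half of replicates reach the limit but their mean does not; inactive = Under half of replicates reach the limit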;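 also: higher means more ATP so stronger rescue from cytokine killing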
MPTP inh = mitochondrial permeability transition pore inhibitors, primary screen, biochemical, isolated mouse mitochondria, absorbance. inhibition, % at 10 µM. 360,000 compounds, 1.4% hits. Ca2+ swelling absorbance, 30 min;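 active = inhibition of 50% or more, scaled per plate between neutral and stimulator controls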
NR3A LBD binder = binders of NR3A ligand-binding domain, primary screen, biophysical, differential scanning fluorimetry, uHTS | Tm shift relative to glycine control, % at 25 µM | 340,000 compounds, 2.5% hits | NR3A LBD differential scanning fluorimetry, Tm shift; 0% = protein alone, 100% = glycine-bound protein;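 active = melting temperature shift of at least 10% of the positive control shift, at one fixed dose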
Mdm2 MdmX PPI = inhibitors of human Mdm2-MdmX association, primary screen, cell-based, luminescence, split luciferase, SaOS-2, uHTS. 330,000 compounds, 3% hits. inhibition, % at 8 µM. SaOS-2 split-luciferase Mdm2/MdmX complementation;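 active = inhibition of at least 50% at 8 µM in the primary screen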
Target sequence (O15151 whole entry, looked up): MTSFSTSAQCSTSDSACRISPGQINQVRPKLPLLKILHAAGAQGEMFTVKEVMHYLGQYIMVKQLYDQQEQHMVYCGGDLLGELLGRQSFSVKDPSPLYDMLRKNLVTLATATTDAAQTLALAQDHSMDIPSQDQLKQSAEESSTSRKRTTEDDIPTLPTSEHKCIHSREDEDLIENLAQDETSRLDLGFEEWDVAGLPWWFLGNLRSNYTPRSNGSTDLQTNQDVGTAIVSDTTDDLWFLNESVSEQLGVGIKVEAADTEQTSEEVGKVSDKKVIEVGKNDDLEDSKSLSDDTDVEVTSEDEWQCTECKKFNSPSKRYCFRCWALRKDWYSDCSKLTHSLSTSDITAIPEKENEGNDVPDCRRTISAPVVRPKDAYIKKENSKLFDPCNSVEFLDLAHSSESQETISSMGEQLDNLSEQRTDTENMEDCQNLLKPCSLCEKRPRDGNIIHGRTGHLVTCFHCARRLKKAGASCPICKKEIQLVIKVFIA
Target sequence (Q00987 whole entry, looked up): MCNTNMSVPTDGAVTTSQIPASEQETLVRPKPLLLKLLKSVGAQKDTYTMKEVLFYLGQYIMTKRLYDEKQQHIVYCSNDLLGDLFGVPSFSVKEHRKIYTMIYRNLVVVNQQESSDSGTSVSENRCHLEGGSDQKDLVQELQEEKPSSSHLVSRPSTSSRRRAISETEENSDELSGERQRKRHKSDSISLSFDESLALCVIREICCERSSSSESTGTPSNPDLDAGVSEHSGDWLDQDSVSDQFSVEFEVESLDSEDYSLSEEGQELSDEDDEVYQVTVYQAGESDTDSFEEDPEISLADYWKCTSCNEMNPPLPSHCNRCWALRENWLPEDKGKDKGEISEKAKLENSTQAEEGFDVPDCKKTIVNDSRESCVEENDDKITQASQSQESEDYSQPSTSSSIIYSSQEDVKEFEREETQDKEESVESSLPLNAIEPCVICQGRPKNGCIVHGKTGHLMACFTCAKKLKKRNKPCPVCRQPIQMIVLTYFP
SKKanGAS inh = S. pyogenes SKKanGAS growth inhibitors in kanamycin, primary screen, streptokinase expression inhibitor project, SKKanGAS strain, BacTiter-Glo luminescence | 6 h | inhibition, % at 7.5 µM | 300,000 compounds, 1.3% hits;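 active = mean replicate score, as percent of positive control median, at least 50; inconclusive = mean below 50 but one replicate at or above 50; inactive = mean and every replicate below 50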;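 also: strain carries kanamycin resistance gene driven by streptokinase promoter and grows in 40 µg/ml kanamycin; loss of luminescence reflects streptokinase promoter inhibition or plain growth inhibition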
CSC inhib = cancer stem cell viability inhibitors, primary screen, luminescence; cancer stem cell-like cells viability; inhibition, % at 7.5 µM; 300,000 compounds, 1.1% hits; AID 2717, 2010; in the data active = inhibition above about 75%; inconclusive = no clear call, values can overlap the other calls; tested in HMLE shEcad cells
Mdm2-MdmX conf = Mdm2-MdmX complex disruptors, retested hits, confirmation, luminescence, single concentration; inhibition, % at 8 µM; shares compounds with Mdm2 MdmX PPI; Mdm2-MdmX binding, luminescent assay; AID 489028, 2010; 10,000 compounds, 55% hits; in the data active = inhibition above about 40%
Full FLuc ctr = full-length luciferase signal inhibition, confirmation, counter-screen for Mdm2/MdmX interaction inhibitor project, cell-based, single concentration, SaOS-2; shares compounds with Mdm2 MdmX PPI; inhibition, % at 8 µM; SaOS-2 full-length luciferase counterscreen, luminescence; AID 504607, 2011; 6,200 compounds, 77% hits;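 active = mean inhibition at 8 µM reaching about 37%, which flags the compound as non-specific, limit read from the data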;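 also: p53-null SaOS-2 cells with luciferase driven by a doxycycline-inducible promoter; compound on cells about two nights before reading with doxycycline added after day one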
Hits are given with their value; 0 = inactive; ? = inconclusive; - = no result shown. Shown are actives, neighbours in structure and some others; about 6.9% of the full set was active somewhere.

SMILES | Beta apoptosis | MPTP inh | NR3A LBD binder | Mdm2 MdmX PPI | SKKanGAS inh | CSC inhib | Mdm2-MdmX conf | Full FLuc ctr
CC(=O)c1ccc(S(=O)(=O)N2CCNC(=O)C2)cc1 | 0 | 0 | 0 | 0 | - | 0 | - | -
Cc1cc(Cl)c2oc(C(=O)N3CCN(c4ccncc4)CC3)c(C)c2c1 | 0 | 0 | 0 | 90 | 0 | 83 | 51 | 57
O=C(Nc1ccc(-c2nc3cccnc3s2)cc1)c1cccnc1Cl | 0 | 0 | 0 | 0 | 0 | 0 | - | -
COc1ccccc1/C=C/C(=O)NCC(=O)N/N=C/c1cc(Br)ccc1OC | 0 | 0 | 0 | 0 | 0 | 0 | - | -
CCOC(=O)c1ccc(NC(=O)Cn2cccc2)cc1 | 0 | 0 | 0 | 0 | 0 | - | - | -
COc1ccc(N=c2oc3ccc(OC)cc3cc2-c2nc3ccccc3[nH]2)cc1 | 0 | 0 | 0 | 93 | 0 | 0 | 0 | -
COC(=O)Nc1nc(C)c(C(=O)c2ccccc2)s1 | 0 | 0 | 0 | 0 | 0 | 0 | - | -
O=C(NCCC(=O)N1CCN(S(=O)(=O)c2ccccc2F)CC1)Nc1ccccc1 | 0 | 0 | 0 | 0 | - | - | - | -
Cn1c(NCc2cccnc2)nc2cc(-c3cccc(C(F)(F)F)c3)sc2c1=O | - | 0 | - | - | - | - | - | -
Cc1c(C(=O)NCCCN2CCCCC2)oc2ccc3c(c12)C(O)CC1(CCCCC1)O3 (stereo not given) | 0 | 0 | 0 | 76 | 0 | 0 | 0 | 55
O=C(CNC(=O)c1ccc(-c2ccccc2)cc1)Nc1cccc(CO)c1 | 0 | 0 | 0 | 0 | - | 0 | - | -
Cc1oc(-c2ccccc2Cl)nc1Cn1cccc1C1=NC(c2ccccc2)CO1 (stereo not given) | 0 | 0 | 0 | 55 | ? | 0 | 57 | 90
Cc1ccc(CNC(=O)COC(=O)c2cc(C)oc2C)cc1 | 0 | 0 | 0 | 0 | - | 0 | - | -
Oc1cc(Nc2ccccc2)cc2cccnc12 | 0 | 0 | 0 | 66.8 | - | - | 0 | -
Cn1c(=O)c2c([nH]c(=O)n2C)n(Cc2ccccc2)c1=O | 0 | 0 | 0 | 0 | 0 | 0 | - | -
COc1ccccc1C(CNc1nc(C(F)(F)F)nc2ccccc12)N(C)C (stereo not given) | 0 | 0 | 0 | 0 | 0 | 0 | - | -
O=C(CCCCn1c(=O)c2ccccc2n(Cc2ccc(F)cc2Cl)c1=O)NCc1ccco1 | 0 | 0 | 0 | 54 | 0 | 0 | 0 | -
CC(C)CN(C(=O)COC(=O)/C=C/c1ccc(Cl)c(Cl)c1)c1c(N)n(Cc2ccccc2)c(=O)[nH]c1=O | - | 0 | 0 | 91.8 | - | - | 0 | -
CCN1CCN(Cc2ccc(NC(=O)c3cc(NC(=O)c4cncc(-c5cccs5)c4)cc(OC)c3)cc2C(F)(F)F)CC1 | 0 | 0 | 0 | 97 | 0 | 124 | 0 | 58
COc1ccc(C(=O)Nc2nc3c(s2)CCCC3)cc1S(=O)(=O)N1CCCc2ccccc21 | 0 | 0 | 0 | 91 | 0 | - | 90 | 0
CC(=O)Nc1ccc(S(=O)(=O)NCCC(=O)NCc2ccncc2)cc1 | 0 | 0 | 0 | 0 | 0 | - | - | -
Cc1ccc(CSc2cc(C)[nH]c(=O)n2)cc1 | - | 0 | 0 | 0 | 0 | 0 | - | -
Cc1cnn(-c2cc(N/N=C/c3ccccc3)ncn2)c1 | 0 | 0 | 0 | 0 | 0 | 0 | - | -
Cc1ccc(NC(=O)CCNS(=O)(=O)c2ccc(OC(F)(F)F)cc2)c(O)c1 | 0 | 0 | 0 | 0 | 0 | 0 | - | -
CCOC(=O)N1CCN(S(=O)(=O)c2ccc(C(=O)Nc3nnc(CC)o3)cc2)CC1 | 0 | 0 | 0 | 0 | 0 | - | - | -
SMILES | Beta apoptosis | MPTP inh | NR3A LBD binder | Mdm2 MdmX PPI | SKKanGAS inh | CSC inhib | Mdm2-MdmX conf | Full FLuc ctr
CCc1ccc2[nH]c3nc(N/N=C/c4ccc(O)cc4O)nnc3c2c1 | 108 | 0 | 19 | 58 | 0 | 0 | 94 | 0
COCCCNC(=O)c1ccc(Cn2c(=O)c3ccccc3n(Cc3ccc(C)cc3)c2=O)cc1 | 0 | 0 | 0 | 56 | 0 | 0 | 0 | -
Cc1ccnc2c1ccc1cccnc12 | - | 0 | 0 | 84 | - | - | 86 | 0
CCN(CCCNC(=O)CCn1c(=S)[nH]c2cc3c(cc2c1=O)OCO3)c1cccc(C)c1 | 0 | 0 | 0 | 57.3 | 0 | 0 | 0 | -
COc1ccc(/C=N/Nc2cc(C)nc3c(C)cccc23)cc1 | 0 | 0 | 0 | 97 | 0 | 0 | 56 | 77
O=C(Nc1nc2c(Br)cccc2s1)C1CC1 | 0 | 0 | 0 | 0 | 0 | 0 | - | -
O=C(CCN1C(=O)/C(=C/c2ccccc2)SC1=S)NCCc1ccc(O)cc1 | 0 | 0 | 17 | 98 | 0 | 0 | 88 | 60
Cc1ccc(N=c2oc3cc(O)ccc3cc2C(N)=O)cc1 | 0 | 0 | 0 | 84 | 0 | 0 | 53 | 0
CCOc1ccc(/C=N/Nc2cc(N3CCOCC3)ncn2)c(O)c1 | - | 0 | - | - | - | - | - | -
Cc1ccccc1C(=O)Nc1ccc(S(=O)(=O)N2CC(C)OC(C)C2)cc1 (stereo not given) | 0 | 0 | 0 | 0 | 0 | 0 | - | -
COC(=O)[C@@]12CCCCN1[C@H](c1ccc(-c3cc(C(C)=O)cs3)c(OC)c1)[C@H]1C(=O)N(C)C(=O)[C@H]12 | 0 | 0 | 0 | 0 | - | 0 | - | -
COc1ccc(/C=C/C(=O)NC(=S)NN2CCCCC2c2cccnc2)cc1OC (stereo not given) | 0 | 0 | 0 | 0 | 0 | 0 | - | -
O=C(CCl)NCCCCCCCCCNC(=O)CCl | 0 | 0 | 0 | 63.5 | 0 | 0 | 42.5 | 40.3
Cc1cc([N+](=O)[O-])nn1CC(=O)NCCc1c[nH]c2ccccc12 | 0 | 0 | 0 | 0 | 0 | 0 | - | -
Nc1ncn([C@H]2C[C@H](O)[C@@H](CO)O2)c(=O)n1 | 0 | 0 | 0 | 0 | 0 | 0 | - | -
Cc1ccnc2c1ccc1c(C)ccnc12 | 102 | 0 | 0 | 84 | - | 111 | 85 | 0
C/C(=N/NC(=O)c1sc(=S)n(C)c1C)c1ccccc1 | 0 | 0 | 0 | 53.1 | 0 | 0 | 0 | -
Oc1c(C(c2cccs2)N2CCN(c3ccccc3)CC2)ccc2cccnc12 (stereo not given) | 109 | - | - | 51 | - | 88 | 82 | 0
CC(=O)Nc1ccc(S(=O)(=O)N2c3ccccc3C(C)=CC2(C)C)cc1 | 0 | 0 | 0 | 74 | 0 | 0 | 60 | 94
COc1ccc(NC(=O)CNC(=O)c2cccs2)cc1Cl | 0 | 0 | 0 | 0 | 0 | 0 | - | -
